Compounds with a hit are over-represented: about 0.56% of the library has one in this group of screens.
Bcl-2 Bim block = human Bim-Bcl-2 interaction inhibition. AID 950. inhibition, % at 10 µM. P10415. Bead-based flow cytometry, Bim peptide-Bcl-2 binding. 190,000 tested, 0.06% active; in the data active means inhibition above about 40%; inconclusive means no clear call, values can overlap the other calls;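 further: 0% = no compound wells with probe peptide and 100% = reference peptide inhibitor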
Arbovirus inh = blocks arbovirus infection; 200,000 tested, 0.37% active; arbovirus infection cell-based antiviral screen; inhibition, % at 10 µM; in the data active means inhibition above about 30%
Bcl-W Bim block = inhibitors of Bim-Bcl-W interaction, human | Q92843 | bead-based flow cytometry, Bim peptide-Bcl-W binding | inhibition, % at 10 µM | 190,000 tested, 0.02% active;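 further: 0% = bound tracer without compound and 100% = peptide blocker; higher means less fluorescent Bim peptide bound to Bcl-W beads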
Bcl-B Bim block = disrupts Bim peptide binding to human Bcl-B; bead-based flow cytometry; 190,000 tested, 0.073% active; inhibition, % at 10 µM; Q9HD36; AID 951;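 further: 0% = tracer peptide without compound and 100% = reference inhibitor peptide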
Target sequence (Q9HD36 whole entry, looked up): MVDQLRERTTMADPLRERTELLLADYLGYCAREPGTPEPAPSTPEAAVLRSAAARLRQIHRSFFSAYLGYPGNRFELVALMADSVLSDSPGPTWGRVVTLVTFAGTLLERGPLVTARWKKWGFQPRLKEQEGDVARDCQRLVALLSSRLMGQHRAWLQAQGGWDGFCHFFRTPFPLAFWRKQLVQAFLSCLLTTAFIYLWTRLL
Bim-Bfl-1 = disrupts Bim binding to human Bfl-1; Bead-based flow cytometry, Bim-Bfl-1 binding inhibition; inhibition, % at 10 µM; 190,000 tested, 0.12% active; AID 1008;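 further: 0% = wells without compound plus tracer and 100% = blocker peptide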
Bcl-XL Bim block = human Bim-Bcl-XL interaction inhibition; Q07817; Bim peptide-Bcl-XL binding, bead flow cytometry, fluorescence; inhibition, % at 10 µM; 190,000 tested, 0.04% active; AID 1007
Target sequence (Q07817 whole entry, looked up): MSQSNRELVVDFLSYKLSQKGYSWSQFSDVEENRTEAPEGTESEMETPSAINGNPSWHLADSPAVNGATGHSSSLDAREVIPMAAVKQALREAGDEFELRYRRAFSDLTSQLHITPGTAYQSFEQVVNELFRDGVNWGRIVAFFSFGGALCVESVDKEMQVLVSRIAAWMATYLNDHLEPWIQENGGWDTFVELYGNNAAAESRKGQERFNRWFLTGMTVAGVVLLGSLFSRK
* marks the source's active call; other numbers are inactive results; ? = inconclusive; · = not tested or not shown. Unless noted, no stated cut-off is given here; in the data, active means inhibition above about 40%.

SMILES | Bcl-2 Bim block | Arbovirus inh | Bcl-W Bim block | Bcl-B Bim block | Bim-Bfl-1 | Bcl-XL Bim block
CC1(C)SC(=S)N(NC(=O)Nc2ccccc2)C1N(O)C(=O)Nc1cccc2ccccc12 (configuration not stated) | 38 | -44 | 37 | 32 | 48* | 45*
CNC(=O)/C(=C\c1ccc2c(c1)OCO2)NC(=O)c1ccc(Br)cc1 | -20 | -7 | 1 | -5 | -14 | -1
CN(C(=O)COC(=O)CNC(=O)c1sc2ccccc2c1Cl)c1ccccc1 | -1 | 5 | -3 | 0 | 0 | -2
N#C/C(=C\c1c[nH]c2ccccc12)C(=O)NCC1CCCO1 (configuration not stated) | -5 | -6 | 0 | -4 | -8 | -3
O=[N+]([O-])c1ccc(-c2c(O)c3ccccc3c3nc4ccccc4nc23)cc1 | -3 | 32* | 0 | -3 | -3 | -2
Cc1ccc(C2CC(=O)c3cnn(-c4nc(C)cc(C)n4)c3C2)cc1 (configuration not stated) | 3 | 36* | -1 | 0 | 1 | 4
CCCC(=O)Nc1cccc(NC(=O)c2ccc([N+](=O)[O-])cc2Cl)c1 | -11 | 45* | -12 | -4 | -2 | -4
Nc1c(C(=O)NCC2CCCO2)sc2nc3c(c(-c4ccco4)c12)CC/C3=C\c1ccco1 (configuration not stated) | 65* | 8 | 33 | 52* | 38 | 37
COc1ccc(Cn2c(C)c(C)c(C#N)c2NC(=O)Nc2cccc(C)c2)cc1 | -4 | 52* | 2 | -6 | -11 | -5
CSc1ncc(Cl)c(C(=O)C(C#N)c2nc3c(C)cc(C)cc3c(=O)[nH]2)n1 (configuration not stated) | -9 | 41* | -1 | -6 | -23 | -13
CCOC(=O)C1=C(N)Oc2cc(O)ccc2C1c1cccc([N+](=O)[O-])c1 (configuration not stated) | 1 | -10 | 0 | -1 | -5 | -4
O=C(Cc1ccc(F)cc1)N/N=C/c1ccncc1 | -1 | 19 | -3 | -3 | -2 | -3
Cc1ccc(C2=CC(c3ccc(N(C)C)cc3)n3nnnc3N2)cc1 (configuration not stated) | -6 | 4 | 0 | -5 | -11 | -8
CCCCNC(=O)N1CCN(c2ncccn2)CC1 | 0 | 10 | -1 | -3 | 0 | 0
Cc1c(C=O)c(=O)n(-c2ccccc2)n1-c1ccccc1 | 0 | 6 | -5 | -4 | -6 | -7
CCN(CC)c1ccc2c(c1)CCCN2 | 41* | -12 | 49* | 28 | 62* | 15
COc1ccc(CN(C(=O)c2cc3ccccc3oc2=O)C2CCCCC2)cc1OC | -2 | 103* | -7 | -10 | -5 | -6
O=c1cc(CSc2nnc(C3CC3)n2Cc2ccccc2)nc2sccn12 | 2 | -3 | 0 | -5 | 0 | -3
COc1ccc(NC(=O)c2c[nH]n3c(=O)cc(C4CCN(C(=O)OC(C)(C)C)CC4)nc23)cc1Cl | -1 | 49* | 0 | 3 | 0 | -2
O=C(Nc1ccc(OC(F)(F)F)cc1)c1[nH]ncc1[N+](=O)[O-] | -3 | 30* | 0 | -3 | -5 | -1
COc1ccc(NS(=O)(=O)c2ccc(N3CCCC3)c(NC(=S)Nc3cccc(S(=O)(=O)N(C)C)c3)c2)cc1 | 7 | 5 | 0 | -11 | 23 | -3
CCC(=O)N(CC)C1=C(O)c2ccccc2C(=O)C1=O | 7 | -2 | 10 | 11 | 52* | 5
CC(=O)Nc1sc2c(c1C#N)CCC(C)C2 (configuration not stated) | 0 | -5 | -1 | -2 | -1 | -1
O=C1NC(=S)S/C1=C/c1ccc(N2CCOCC2)o1 | 34 | 22 | 36 | 11 | 53* | 18
CCCc1cc(C(=O)Nc2cc(Br)ccc2O)no1 | -10 | 35* | 0 | -7 | -11 | -3
SMILES | Bcl-2 Bim block | Arbovirus inh | Bcl-W Bim block | Bcl-B Bim block | Bim-Bfl-1 | Bcl-XL Bim block
O=C1S/C(=C/c2ccc(N3CCOCC3)o2)C(=O)N1Cc1ccc(F)cc1 | -2 | -36 | 7 | -11 | 27 | 5
C(=N\Nc1nc(-c2ccccc2)cs1)/c1ccncc1 | -1 | 15 | 3 | -4 | -4 | 0
Cc1ccc(C2C=C(c3ccccc3OC(F)F)Nc3ncnn32)cc1 (configuration not stated) | 0 | 4 | 0 | -3 | 1 | 1
CSC1=NC(C(Cl)(Cl)Cl)N=C(c2ccc(C)cc2)N1 (configuration not stated) | 0 | -2 | 0 | -2 | -3 | 0
O=C(NCc1ccccn1)C(=O)C1C(=O)Nc2ccccc21 (configuration not stated) | 4 | 1 | 3 | -3 | 5 | 5
O=C(OC(C(=O)Nc1cccc(C(F)(F)F)c1)c1ccccc1)C1CCCCC1 (configuration not stated) | -13 | -22 | -5 | -11 | -18 | -7
COc1cccc2sc(NN)nc12 | 0 | 37* | -1 | 0 | -2 | 1
COc1ccc(NC(=O)/C(C#N)=C/c2c(C)nn(-c3ccc(F)cc3)c2Cl)cc1Cl | 32 | 1 | 20 | 29 | 42* | 32
CN(C)/C=C/C(=O)c1ccc(C(F)(F)F)cc1F | 74* | 0 | 23 | 89* | 22 | 94*
COc1c(Br)cc(Br)cc1/C=N/NC(=O)c1ccncc1 | -2 | -7 | -1 | -6 | -8 | -1
O=C1c2ccccc2N2C(=O)c3ccccc3[C@H]2N1c1ccccc1 | -13 | 30* | 1 | -7 | -12 | -9
O=C(Cc1ccc(Cl)cc1)Nc1ccc(N2CCCC2)cc1 | -2 | 4 | 0 | -5 | -11 | 0
COc1cc(NCCCCCCCN)c2ncccc2c1 | 51* | -35 | 48* | 71* | 36 | 49*
O=c1[nH]n2c(=O)c3c([nH]c2c1N=Nc1cccc(C(F)(F)F)c1)CCCC3 | -2 | 37* | -7 | -5 | -2 | -5
Cc1cccc(C)c1Nc1nc2ccccc2o1 | -11 | 46* | 2 | -6 | -10 | -1
COc1ccc(NC(=O)/C(C#N)=C/c2c(C)nn(-c3ccc(F)cc3)c2Cl)cc1OC | 0 | 0 | -5 | -9 | 0 | -5
CN1C(=S)SC(C)(C)C1N(O)C(=O)Nc1ccc(Cl)cc1 (configuration not stated) | 0 | 21 | -1 | -2 | -2 | 0
CC(C)c1ccc(C2CC(c3ccc(Br)cc3)=NN2C(N)=S)cc1 (configuration not stated) | -1 | 3 | -3 | 66* | -2 | -3
CC(C)CSC1=NSC2=NC(=O)/C(=C\c3coc4ccccc4c3=O)C(=N)N12 | ? | 52* | · | · | · | ·
Cc1nnc(Sc2cc(NCCCO)c([N+](=O)[O-])c3nonc23)s1 | 6 | -11 | 5 | 5 | 29 | 1
CC(C)(Oc1ccc(Cl)cc1)C(=O)NC1=NN(c2ccccc2)C(=O)C1 | 2 | 35* | -5 | 2 | 2 | -6
COc1cc(OC)c([N+](=O)[O-])cc1/C=N/NC(=O)c1ccncc1 | 21 | -10 | 40* | 7 | 38 | 13
Cc1ccc(C2CC(=O)c3cnc(N4CCc5ccccc5C4)nc3C2)cc1 (configuration not stated) | 1 | -6 | 1 | -1 | 4 | -1
COc1ccc(CCNC(=O)C2CCCN(c3ncccn3)C2)cc1 (configuration not stated) | -1 | 6 | 1 | -2 | -5 | -3
